The values that follow come from PubChem BioAssay (NCI).

Molecules are shown by their SMILES. Compounds without any hit were thinned out: in the full panel of roughly 79,000, 15% have a hit. The source made the active and inactive calls. Rule as the data show it: active = growth inhibition above about 70%; inactive = the rest.

The test can be described thus: NCI Yeast Anticancer Drug Screen. Data for the rad14 strain (AID 159).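 Also: 0% = growth of vehicle-treated control cultures.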 As to conditions: S. cerevisiae rad14 strain growth inhibition; at 3.7 µM; hits give high values. In short, it runs like this:
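Readout: yeast growth inhibition, referenced to vehicle-only cultures. Strain bears a defined alteration in DNA damage repair.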
Turning to `CCCc1cc(C(=O)OCC)cc(CCC)c1O`, the growth inhibition is -2% (inactive).

On to `CC(C)[N+]([O-])(CCCNc1c2ccccc2nc2cccc([N+](=O)[O-])c12)C(C)C`, for which the growth inhibition is 93% (active).

On to `COc1cc2c3c(cccc3c1)C(=O)N(CCN(C)C)C2=O`, for which the growth inhibition was -18% (inactive).

For `NC(=O)NN=C(CS)CS`, the growth inhibition is 0% (inactive).

In the case of `Cc1ccc(NC(=O)/C(Cl)=C(\Cl)C(=O)O)cc1C`, the growth inhibition was 6% (inactive).

With `CCN(CC)CC[n+]1ccc2c(C)c3[nH]c4ccc(O)cc4c3c(C)c2c1`, the growth inhibition is -5% (inactive).

Take `CC(CC(C)(C)[N+](C)(C)C)[N+](C)(C)C` (centres undefined): the growth inhibition was 3% (inactive).

For the compound `COc1ccc(OC)c2cc3ccccc3cc12`, the growth inhibition was -6% (inactive).

Turning to `Nc1ncncc1C(C1=C(O)COC1=O)C1=C(O)COC1=O`, the growth inhibition is -4% (inactive).

In the case of `CSC1=NNC(SC)=NN1`, the growth inhibition was -4% (inactive).

For `Cc1c(Cl)ccc2c1S(=O)(=O)c1cccc(Cl)c1-2`, the growth inhibition was 6% (inactive).

In the case of `[O-][n+]1c2ccc(O)cc2nc2ccc(Cl)cc21`, the growth inhibition was 8% (inactive).

`COc1ccc2ccc3ccccc3c2c1C=O`: the growth inhibition is 5% (inactive).

Turning to `Nc1ccc2c(c1)C(=O)c1cccc(N)c1C2=O`, the growth inhibition was 11% (inactive).

Take `O=C(c1ccc(Cl)cc1Cl)C(Cl)Cl`: the growth inhibition is -25% (inactive).

In the case of `COc1cc(C(=O)/C=C/c2ccccc2O)ccc1O`, the growth inhibition is 62% (inactive).

Turning to `O=Cc1cccc2ccc3ccccc3c12`, the growth inhibition was 1% (inactive).

As to `O=C(Nc1ccc(Cl)cc1)OCC#CCCl`, the growth inhibition is 12% (inactive).

For `Cn1ccnc1Oc1ccc(Cl)cc1`, the growth inhibition is 4% (inactive).

For the compound `c1ccc2c(c1)C(=NCCCN1CCCCCC1)c1cccn1-2`, the growth inhibition was -3% (inactive).

For the compound `C/C(=N\O)C1CC2C=C(C#N)C1N(Cc1ccccc1)C2` (centres undefined), the growth inhibition is -1% (inactive).

For the compound `O=[N+]([O-])C(=C(Sc1ccccc1)Sc1ccccc1)C(Cl)=C(Cl)Cl`, the growth inhibition was 7% (inactive).

Regarding `CCCCCCCCCC/C=C\C(=O)O`, the growth inhibition is -5% (inactive).

With `COc1ccc(N=C2C(=O)Nc3ccc(Br)cc32)cc1`, the growth inhibition was -25% (inactive).

For the compound `COc1ccccc1C(=O)OCC1CCCN2CCCCC12` (centres undefined), the growth inhibition was 17% (inactive).

Take `CC(C)(Br)C(=O)/C=C/c1ccc(Cl)c(Cl)c1`: the growth inhibition was 2% (inactive).

Regarding `Nc1ccccc1CC(O)C(=O)O` (centres undefined), the growth inhibition is 6% (inactive).

In the case of `CC(=O)N/N=C/C(C)(C)C(C)(C)/C=N/NC(C)=O`, the growth inhibition was 2% (inactive).

Consider `CN(C)c1nc2sc3c(c2c(=O)o1)CCCC3`, for which the growth inhibition was -3% (inactive).

In the case of `CC(C)OC(=O)Oc1ccccc1OC(=O)OC(C)C`, the growth inhibition was -4% (inactive).

As to `Cc1ccc(N)c(S)c1`, the growth inhibition was -36% (inactive).

On to `O=C(O)c1ccccc1NC(=S)c1ccccc1`, for which the growth inhibition was 4% (inactive).

As to `COC(=O)c1ccc(NCC2=CC(=O)C=CC2=O)cc1O`, the growth inhibition is 61% (inactive).

Turning to `NC(N)=N/N=C\c1c2ccccc2cc2ccccc12`, the growth inhibition is -41% (inactive).

On to `COC(=O)CSSCc1ccc([N+](=O)[O-])cc1`, for which the growth inhibition is 8% (inactive).

As for `CCS(=O)(=O)c1ccc(/C=C/C=N/NC(=S)NCC(C)C)cc1`, the growth inhibition is 3% (inactive).

For `N#CC(C(=O)Nc1ccccc1)C1=C(Cl)C(=O)c2ccccc2C1=O` (centres undefined), the growth inhibition is 42% (inactive).

Regarding `C[C@H](CCC(=O)NN)[C@H]1CC[C@H]2[C@@H]3CC[C@@H]4C[C@H](O)CC[C@]4(C)[C@H]3CC[C@]12C`, the growth inhibition is -3% (inactive).

For the compound `CC[n+]1ccc2c(C)c3[nH]c4ccc(O)cc4c3c(C)c2c1`, the growth inhibition is -10% (inactive).
